Experimental data taken from PubChem BioAssay (Tox21).
Records with an inconclusive call do not appear. Where a call stands in place of a potency, no number is given. Active and inactive are the calls of the source. Unless noted, calls come from the whole dose curve; as a rule, active = well fitted curve in the direction sought with a large enough effect in the repeat runs; inconclusive = weak or mixed curves; inactive = no such curve, though single readings can be large; an effect the other way counts as inactive or inconclusive.

How the values were obtained:
[1] = qHTS assay to identify small molecule agonists of the RXR signaling pathway - cell viability counter screen (AID 1159529); note: nearly all actives have a fitted effect of over 50% in size; note: potency is the fitted concentration of half-maximal effect
Summary of the method: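 CellTiter-Glo luminescence gave viability in the wells also read for beta-lactamase. Cells (RXR-alpha-UAS-bla HEK 293T, 2% charcoal-stripped FBS medium) had 5 hr plating, then 16 hr compound exposure at 37 C; tetraoctyl ammonium bromide served as positive control.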

[2] = qHTS assay to identify small molecule antagonists of the retinoic acid receptor (RAR) signaling pathway (AID 1159552; note: nearly all actives have a fitted effect of over 50% in size; note: potency is the fitted concentration of half-maximal effect)
Summary of the method: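 Luminescent RARE reporter read-out in C3RL4 cells: 6 hr co-treatment at 37 C of test compounds with retinol at 1 uM final. Cells plated overnight beforehand; luciferase reagent incubated 30 min at room temperature before reading.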

[3] = qHTS assay to identify small molecule antagonists of the estrogen related receptor (ERR) signaling pathway from Tox21 library - cell viability counter screen (AID 1224834); note: nearly all actives have a fitted effect of over 30% in size; note: potency is the fitted concentration of half-maximal effect
Summary of the method: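 Counter screen run in ERR cells (2,000 cells/well): cells pre-incubated 6 h, then treated with compounds for 17.5 h at 37 C. Fluorescence was read 30 min after CellTiter-Fluor addition.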

[4] = biological target: Luciferin 4-monooxygenase (Photinus pyralis) (UniProt P08659); assay: qHTS assay to identify small molecule inhibitors of firefly luciferase (AID 1224835); note: nearly all actives have a fitted effect of over 25% in size; note: potency is the fitted concentration of half-maximal effect
Summary of the method: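 Inhibition of purified Photinus luciferase is measured by luminescence. Substrate levels (D-luciferin, ATP) sit at their KM values. Each compound is tested in a concentration series.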

[5] = qHTS assay to identify small molecule antagonists of the constitutive androstane receptor (CAR) signaling pathway - cell viability counter screen (AID 1224837); note: nearly all actives have a fitted effect of over 45% in size; note: potency is the fitted concentration of half-maximal effect
Summary of the method: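 CITCO at 50 nM final was added alongside compounds (15 concentrations) to double-stable hCAR/CYP2B6-2.2kb HepG2 cells. Following 23 hr at 37 C, cell viability was quantified by CellTiter-Fluor fluorescence intensity.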

[6] = biological target: Nuclear receptor subfamily 1 group I member 3 (Homo sapiens) (UniProt Q14994); assay: qHTS assay to identify small molecule antagonists of the constitutive androstane receptor (CAR) signaling pathway (AID 1224838); note: nearly all actives have a fitted effect of over 40% in size; note: potency is the fitted concentration of half-maximal effect
Summary of the method: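 Inhibition of CITCO-driven (50 nM final) CYP2B6 reporter expression is measured in HepG2 cells stably carrying hCAR. Fifteen compound concentrations are applied for 24 h at 37 C, followed by luciferase luminescence.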

[7] = biological target: Nuclear receptor subfamily 1 group I member 3 (Homo sapiens) (UniProt Q14994); assay: qHTS assay to identify small molecule agonists of the constitutive androstane receptor (CAR) signaling pathway (AID 1224839); note: nearly all actives have a fitted effect of over 15% in size; note: potency is the fitted concentration of half-maximal effect
Summary of the method: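 Luminescent ONE-Glo read-out after 24 hr, 37 C exposure of double-stable HepG2-CYP2B6-hCAR reporter cells to a 15-point compound series, in the presence of 0.75 uM PK11195 (final).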

[8] = qHTS assay to identify small molecule agonists of the estrogen related receptor signaling pathway with the pleiotropic PPARgamma coactivator (PGC) from Tox21 10K library (AID 1224842); note: nearly all actives have a fitted effect of over 15% in size
Summary of the method: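 Luminescence from One-Glo (30 min, room temperature) measured after PGC/ERR cells had 18 h at 37 C with pinned compound (23 nL in DMSO). Cells had been seeded at 2,000 per well and pre-incubated 6 h.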

[9] = qHTS assay to identify small molecule agonists of the retinoic acid receptor (RAR) signaling pathway (AID 1159553); conditions: C3RL4 RARE luciferase reporter, agonist, 6 h; activation: at 73.3 µM (top of the series); note: potency is the fitted concentration of half-maximal effect
Summary of the method: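 In this cell-based screen, 1,000 C3RL4 cells per well were cultured overnight, dosed with test chemicals in DMSO for 6 hr, and assessed for RARE luciferase luminescence.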

[10] = qHTS assay to identify small molecule agonists of the constitutive androstane receptor (CAR) signaling pathway - cell viability counter screen (AID 1224836); note: nearly all actives have a fitted effect of over 45% in size; note: potency is the fitted concentration of half-maximal effect
Summary of the method: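 Cell viability multiplexed with the CAR agonist screen: CellTiter-Fluor fluorescence after 23 hr at 37 C. HepG2-CYP2B6-hCAR cells got compounds at 15 concentrations with PK11195 at 0.75 uM final.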

[11] = qHTS assay to identify small molecule antagonists of the estrogen related receptor signaling pathway with the pleiotropic PPARgamma coactivator (PGC) from Tox21 10K library - cell viability counter screen (AID 1224840; active = well fitted cell-killing curve with a large enough effect in the repeat runs, not every such curve was filed as active; note: nearly all actives have a fitted effect of over 40% in size; note: potency is the fitted concentration of half-maximal effect)
Summary of the method: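 Readout: fluorescence intensity from CellTiter-Fluor after 30 min at 37 C/5% CO2. Preceded by 17.5 h treatment of PGC/ERR cells with DMSO-dissolved compounds, added 6 h post-seeding.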

[12] = qHTS assay to identify small molecule antagonists of the retinoid acid receptor (RAR) signaling pathway - cell viability counter screen (AID 1159551); note: nearly all actives have a fitted effect of over 35% in size
Summary of the method: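 In this counter screen, the RARE-luciferase line C3RL4 was exposed for 6 h at 37 C and 5% CO2 to compounds with retinol at 1 uM final. Cellular ATP, read by luminescence, served as the viability measure.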

[13] = qHTS assay to identify small molecule antagonists of the estrogen related receptor signaling pathway with the pleiotropic PPARgamma coactivator (PGC) from Tox21 10K library (AID 1224841; call rule not given here; note: actives are mostly falling curves and most rising ones were filed inactive; nearly all actives have a fitted effect of over 50% in size)
Summary of the method: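 One-Glo luminescence, measured after half an hour at room temperature, quantified reporter output of PGC/ERR cells. These had been plated at 2,000 per well, incubated 6 h, dosed with compounds in DMSO, then kept 18 h at 37 C.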

Sequence of Nuclear receptor subfamily 1 group I member 3 (Homo sapiens) (Q14994 whole entry, looked up): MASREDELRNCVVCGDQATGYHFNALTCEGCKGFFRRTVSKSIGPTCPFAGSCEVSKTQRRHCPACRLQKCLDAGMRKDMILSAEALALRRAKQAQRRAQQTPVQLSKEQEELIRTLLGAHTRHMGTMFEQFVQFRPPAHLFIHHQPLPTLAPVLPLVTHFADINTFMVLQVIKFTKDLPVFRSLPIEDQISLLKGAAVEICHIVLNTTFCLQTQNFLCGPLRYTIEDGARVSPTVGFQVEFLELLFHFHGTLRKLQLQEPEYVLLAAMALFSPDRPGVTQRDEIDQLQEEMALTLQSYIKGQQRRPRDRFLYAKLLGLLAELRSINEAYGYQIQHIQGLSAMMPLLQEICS
Sequence of Luciferin 4-monooxygenase (Photinus pyralis) (P08659 whole entry, looked up): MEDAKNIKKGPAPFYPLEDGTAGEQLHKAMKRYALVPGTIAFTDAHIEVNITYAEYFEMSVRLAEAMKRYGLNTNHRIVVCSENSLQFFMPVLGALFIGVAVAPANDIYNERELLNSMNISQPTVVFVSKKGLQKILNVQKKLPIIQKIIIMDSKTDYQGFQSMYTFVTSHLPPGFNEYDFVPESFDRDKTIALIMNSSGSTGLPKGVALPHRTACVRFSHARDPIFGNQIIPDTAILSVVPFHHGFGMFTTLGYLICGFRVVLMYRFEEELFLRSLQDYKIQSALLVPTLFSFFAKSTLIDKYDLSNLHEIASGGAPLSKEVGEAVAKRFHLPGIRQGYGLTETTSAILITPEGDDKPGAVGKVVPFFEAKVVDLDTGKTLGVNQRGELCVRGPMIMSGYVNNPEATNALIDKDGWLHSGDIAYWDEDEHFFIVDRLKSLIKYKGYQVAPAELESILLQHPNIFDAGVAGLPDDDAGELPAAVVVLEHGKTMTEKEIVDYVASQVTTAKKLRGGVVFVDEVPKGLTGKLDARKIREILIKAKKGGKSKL

c1csc(SSc2cccs2)c1
Potency [1]: 38.9 µM (active) | Potency [2]: 9.69 µM (active) | Potency [3]: 54.5 µM (active) | Potency [4]: 22.4 µM (active) | Potency [5]: 48.6 µM (active) | Potency [6]: 43.3 µM (active) | Potency [7]: inactive | Potency [8]: inactive

O=c1cc(-c2ccccc2)oc2cc(O)cc(O)c12
Potency [1]: inactive | Potency [2]: inactive | Potency [9]: 0.969 µM (active) | Potency [3]: 30.6 µM (active) | Potency [6]: inactive | Potency [7]: 30.6 µM (active)

C=CC(=O)OCC1CC2CC1C1CCC(COC(=O)C=C)C21 (configuration not stated)
Potency [1]: 43.6 µM (active) | Potency [2]: 8.63 µM (active) | Potency [4]: inactive | Potency [10]: inactive | Potency [5]: inactive | Potency [6]: inactive | Potency [7]: inactive | Potency [11]: 68.6 µM (active)

O=C(OCC(O)CO)c1ccccc1Nc1ccnc2cc(Cl)ccc12 (configuration not stated)
Potency [1]: inactive | Potency [12]: inactive | Potency [2]: inactive | Potency [3]: 29.8 µM (active) | Potency [5]: inactive | Potency [6]: inactive | Potency [7]: inactive | Potency [11]: inactive | Potency [13]: inactive

C[C@@H]1CN(CCCn2c3ccccc3c3ccccc32)C[C@H](C)N1
Potency [1]: 23.9 µM (active) | Potency [2]: 33.5 µM (active) | Potency [3]: 29.8 µM (active) | Potency [10]: 29.8 µM (active) | Potency [5]: 26.6 µM (active) | Potency [7]: 2.11 µM (active) | Potency [11]: 26.6 µM (active)

CN1CCCN=C1COC(=O)C(O)(c1ccccc1)C1CCCCC1 (configuration not stated)
Potency [12]: inactive | Potency [2]: inactive | Potency [9]: inactive | Potency [3]: inactive | Potency [4]: inactive | Potency [10]: inactive | Potency [5]: inactive | Potency [6]: inactive | Potency [7]: inactive | Potency [11]: inactive | Potency [13]: inactive | Potency [8]: inactive

Cc1cccc(N(C)C(=S)Oc2ccc3c(c2)CCC3)c1
Potency [12]: inactive | Potency [2]: inactive | Potency [9]: inactive | Potency [3]: inactive | Potency [4]: inactive | Potency [10]: inactive | Potency [5]: inactive | Potency [6]: inactive | Potency [7]: 23.7 µM (active) | Potency [11]: inactive | Potency [13]: inactive | Potency [8]: inactive

OC[C@H]1O[C@@H](n2cnc3c(=S)nc[nH]c32)[C@H](O)[C@@H]1O
Potency [1]: 2.13 µM (active) | Potency [2]: inactive | Potency [6]: 1.88 µM (active) | Potency [7]: inactive | Potency [11]: inactive | Potency [13]: inactive | Potency [8]: inactive

CC1CC(C)C(=O)C1=O (configuration not stated)
Potency [1]: inactive | Potency [12]: inactive | Potency [3]: inactive | Potency [4]: inactive | Potency [5]: inactive | Potency [6]: inactive | Potency [7]: inactive | Potency [11]: inactive

Cc1ccco1
Potency [1]: inactive | Potency [12]: inactive | Potency [3]: inactive | Potency [4]: inactive | Potency [10]: inactive | Potency [5]: inactive | Potency [6]: inactive | Potency [7]: inactive | Potency [11]: inactive

CCCCCC#CC(=O)OC
Potency [1]: inactive | Potency [12]: inactive | Potency [3]: inactive | Potency [4]: inactive | Potency [10]: inactive | Potency [5]: inactive | Potency [6]: inactive | Potency [7]: inactive | Potency [11]: inactive

c1ccc2sc(SN(C3CCCCC3)C3CCCCC3)nc2c1
Potency [1]: inactive | Potency [12]: inactive | Potency [3]: inactive | Potency [10]: inactive | Potency [5]: inactive | Potency [6]: inactive | Potency [11]: inactive
